# Screening data (PubChem)
# Sampled rows, rich in hits. Any-hit rate of the full collection: about 4.9%.
# MPTP inh – inhibitors of mitochondrial permeability transition pore. inhibition, % at 10 µM. isolated mouse mitochondria, Ca2+ swelling absorbance, 30 min. hit rate 1.4% among 360,000;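 active means inhibition of 50% or more, scaled per plate between neutral and stimulator controls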
# HSF1 inh – HSF1 inhibition. NIH3T3-HGL HSE-luciferase, MG132-induced, luminescence 8 h; hits give low values. activity change, negative = inhibition, % at 7.5 µM (by protocol). hit rate 0.77% among 300,000. AID 2098;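 active means more than half of replicate wells show activity change below -50%, luminescence cut by over half; inconclusive means some wells, but at most half, below -50%; inactive means no replicate well below -50%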;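 further: luciferase reports HSF-1 transcriptional activity via heat shock element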
# HSF1 activator – increases HSF-1 driven luciferase reporter signal; activation, % at 9 µM; NIH3T3-HGL HSF-1 luciferase reporter, MG132, 8 h; 100% = twice DMSO control signal; hit rate 1.7% among 300,000;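 active means mean replicate activation of at least 50% with a set share of replicates each reaching 50%; inconclusive means only one of those two conditions met; inactive means mean below 50% and too few replicates reaching it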
# dFosB activator – enhances mouse delta FosB homodimer DNA binding; P13346; purified delta FosB, TAMRA-CDK5 oligo fluorescence polarization; percent of positive-control signal above neutral wells; activation, % at 25 µM; hit rate 0.99% among 340,000; AID 493131;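 active means mean activation above about 17%, with every replicate also reaching it, limit read from the data, passing the limit was not always enough; inconclusive means only one of the two conditions met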
# Target sequence (P13346 whole entry, looked up): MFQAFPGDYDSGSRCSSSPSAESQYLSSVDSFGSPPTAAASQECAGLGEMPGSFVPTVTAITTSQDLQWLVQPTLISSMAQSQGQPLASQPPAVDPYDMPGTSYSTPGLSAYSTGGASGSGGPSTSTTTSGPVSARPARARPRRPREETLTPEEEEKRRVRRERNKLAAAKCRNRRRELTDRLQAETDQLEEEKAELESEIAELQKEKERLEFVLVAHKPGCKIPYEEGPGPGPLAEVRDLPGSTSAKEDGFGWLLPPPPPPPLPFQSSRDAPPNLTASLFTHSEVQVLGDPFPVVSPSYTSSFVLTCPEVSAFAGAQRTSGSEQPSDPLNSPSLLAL
# HSP90 inh – blocks HSP90-mediated luciferase refolding in reticulocyte lysate | Rabbit reticulocyte lysate, luciferase refolding luminescence, 3 h | inhibition, % at 5.6 µM | hit rate 0.91% among 290,000;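 active means inhibition above the screen-wide mean plus 3 SD, computed separately per campaign, cut at about 16% in these data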;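 further: inhibitors lower the luminescence because luciferase stays unfolded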
# Platelet DG rel – platelet dense granule release activity. human platelet-rich plasma, SFLLRN dense granule ATP release, luminescence. inhibition, %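 (compounds screened at 7.5 µM in platelet-rich plasma)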. hit rate 0.22% among 300,000;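 active means mean replicate score, as percent of positive control, at or above 50; inconclusive means mean below 50 but at least one replicate at or above 50; inactive means mean and every replicate below 50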
# Rh123 counter – Rhodamine 123 counter-screen of mitochondrial pore hits; inhibition, % at 10 µM; isolated mitochondria, membrane potential, Rhodamine 123 fluorescence; AID 624504; hit rate 78% among 5,000; shares compounds with MPTP inh; in the data active means inhibition above about 22%
# MPTP abs DR – dose response confirmation of mitochondrial permeability transition pore inhibitors. AID 651561. shares compounds with MPTP inh. IC50, µM. hit rate 58% among 780. isolated mitochondria swelling, absorbance; in the data active means IC50 below about 20 µM
# MPTP counter DR – counter-screen for mitochondrial permeability transition pore inhibitors, dose response; shares compounds with MPTP inh; isolated mitochondria counterscreen, fluorescence read-out; IC50, µM; hit rate 49% among 780; AID 651564; in the data active means IC50 below about 80 µM
# Numbers stand for hits; i = inactive; ? = inconclusive; nt = no result shown; + = active, no number.
SMILES,MPTP inh,HSF1 inh,HSF1 activator,dFosB activator,HSP90 inh,Platelet DG rel,Rh123 counter,others
COc1ccc(S(=O)(=O)Nc2ccc(Cc3ccncc3)cc2)cc1OC,65.5,i,i,i,i,i,77.7,
Cc1ccc(C)c(N2N=C(C(=O)OCC(=O)N(C)c3ccccc3)CCC2=O)c1,i,nt,nt,i,nt,nt,nt,
Cc1ccc(NC(=O)COc2ccc(N(C)C(=O)C(C)(C)C)cc2)cc1S(=O)(=O)N1CCCCC1,93,nt,nt,i,nt,nt,100,
O=C(NNc1ccccc1C(F)(F)F)c1sccc1Br,i,i,i,i,i,i,nt,
COc1ccccc1N=Nc1[nH]c2ccc(C)cc2c1O,i,i,i,i,i,i,nt,
Cc1cccc(OCCCSc2nc3ccccc3[nH]2)c1,51,i,i,i,i,i,64,
COc1ccc(NC(=O)C2C3C=CC(O3)C2C(=O)O)cc1 (stereo unspecified),i,i,i,i,i,i,nt,
O=C(O)CCCNc1c(C(=O)Nc2ccc(Cl)cc2)cc([N+](=O)[O-])cc1[N+](=O)[O-],88,i,i,i,i,i,94,
CC(C)(C)c1ccc(S(=O)(=O)N2CCC(O)(c3ccc(Cl)cc3)CC2)cc1,84,i,i,i,i,i,92,
COc1ccc(CNc2nc(S(=O)(=O)c3ccccc3)c(Cl)s2)cc1OC,82,i,i,i,i,i,64,
COc1ccc(OC)c(NC(=O)CSc2ccccc2)c1,i,i,i,i,i,i,nt,
N#C/C(=N\Nc1ccc(Cl)cc1)C(=O)c1ccsc1,72,i,i,i,i,i,90,
CCCC1C(c2ccco2)NC(c2ccco2)CC1(C)O (stereo unspecified),78,nt,nt,i,i,i,i,MPTP abs DR=i;MPTP counter DR=i
CC(C)NC(=O)c1cc(C2CCCCN2S(=O)(=O)c2ccccc2)on1 (stereo unspecified),i,nt,nt,nt,nt,nt,nt,
COc1ccc(-n2nc(C(=O)c3cccs3)cc(-c3nc4ccccc4[nH]3)c2=N)cc1,78,i,i,i,i,i,i,
Cc1ccc(S(=O)(=O)N(C)C)cc1NC(=S)NC(=O)C12CC3CC(CC(C3)C1)C2,60,i,i,i,i,i,35,
Cc1ccc(S(=O)(=O)Nc2cccc(S(=O)(=O)Nc3ccccc3C(=O)O)c2)c(C)c1,i,nt,nt,i,nt,nt,nt,
Cc1ccc([C@H]2C[C@@H](n3cc(COC(=O)c4ccccc4)nn3)[C@H](O)CN2Cc2cccs2)cc1,i,nt,nt,nt,nt,nt,nt,
CC1CCN(CCCCOc2ccc(C(C)(C)C)cc2)CC1,53.5,i,i,i,i,i,i,MPTP abs DR=6.79;MPTP counter DR=13.4
COc1ccc(CCNc2ccc(N3C(=O)CC(C)C3=O)cc2[N+](=O)[O-])cc1OC (stereo unspecified),96,i,i,i,i,i,82,
COC(=O)c1ccc(C(=O)N2CCCCCC2(C)C(=O)NC(C)C)cc1 (stereo unspecified),i,nt,nt,nt,nt,nt,nt,
CC(NC(=S)NC1CCCCC1)c1ccc(C(C)(C)C)cc1 (stereo unspecified),53.1,i,i,i,i,i,105.6,
COc1ccc(S(=O)(=O)N2CCCCC2c2cc(C(=O)NCc3ccccc3)no2)cc1 (stereo unspecified),i,nt,nt,nt,nt,nt,nt,
Cc1cc(-c2ccc(C(C)C)c(S(=O)(=O)N3CC(=O)Nc4ccccc43)c2)on1,i,i,i,i,i,i,nt,
O=C1C2CC=CCC2C(=O)N1c1ccc(NCCc2ccc(O)cc2)c([N+](=O)[O-])c1 (stereo unspecified),91,i,i,i,i,i,76,
SMILES,MPTP inh,HSF1 inh,HSF1 activator,dFosB activator,HSP90 inh,Platelet DG rel,Rh123 counter,others
Cc1nn(-c2ccccc2)c(N2CCCC2)c1/C=N/NC(=O)c1cc2ccccc2cc1O,97,i,i,i,i,i,70,
Cc1ccc(-n2c(O)c(/C=N/Nc3ccc(S(=O)(=O)N4CCOCC4)cc3[N+](=O)[O-])c3ccccc3c2=O)c(C)c1,110,i,i,i,i,i,40,
O=S(OCCN1CCCC1)C(c1ccccc1)c1ccccc1 (stereo unspecified),i,nt,nt,i,nt,nt,nt,
CCOC(=O)C1(Cc2ccc(OC)cc2)CCN(C(=O)c2cc(C)on2)CC1,i,i,i,i,i,i,nt,
CCOC(=O)C1CCCN(C(=O)c2ccc3c(c2)C(C)(C)CCC3(C)C)CC1 (stereo unspecified),i,nt,nt,nt,nt,nt,nt,
CN1CCN(C(=O)c2cnn3c2NC(c2ccccc2)CC3C(F)(F)F)CC1 (stereo unspecified),i,i,i,i,i,i,nt,
CCN1CCN(CC(=O)n2c3c(c4ccccc42)CC(C)CC3)CC1 (stereo unspecified),77.7,i,i,i,i,i,i,MPTP abs DR=8.65;MPTP counter DR=i
O=[N+]([O-])c1ccc(-c2cnc(SC(c3ccccc3)c3ccccc3)[nH]2)cc1,89.7,i,i,i,i,i,76.0,
COC(=O)c1ccccc1NC(=O)COc1ccccc1[N+](=O)[O-],i,i,i,i,i,i,nt,
CC(C)(C)n1ncc(Oc2ccccc2[N+](=O)[O-])c(Cl)c1=O,86,i,i,i,i,i,34,
COc1ccc(NC(=O)CN2CCN(S(=O)(=O)N3CCCCCC3)CC2)cc1,i,i,i,i,i,i,nt,
O=C1CCCN2N=C(SCC(=O)Nc3cccc(F)c3)SC2=N1,50,i,i,i,i,i,i,MPTP abs DR=i;MPTP counter DR=38
CCOC(=O)c1cnn(-c2sc(C(=O)OCC)c(C)c2C(=O)OCC)c1N,88,i,i,i,i,i,74,
Cc1ccc(NC(=O)c2ccc(OC(F)(F)F)cc2)cc1S(=O)(=O)N(C)C,78,i,i,i,i,i,86,
FC(F)(F)c1ccc(N2CCN(c3cc(-c4ccccc4)nc4ncnn34)CC2)nc1,92.2,i,i,i,i,i,47.8,
O=C(NNc1ccnc2cc(Cl)ccc12)C1CCCCC1,99,i,i,i,i,i,90,
Cc1cccc2c1-c1sc(C(=O)N3CCCCC3)cc1CO2,i,i,i,i,i,i,nt,
CC1=NN(c2ccccc2)C(=O)/C1=C/c1cccs1,i,i,i,i,i,i,nt,
O=C(Nc1nnc(C(F)(F)F)s1)c1ccc(Br)s1,78,i,i,i,i,i,75,
O=C(Nc1nc([C@@H]2O[C@H](CO)[C@@H](O)[C@H](O)[C@H]2O)cs1)NC(c1ccccc1)c1ccccc1,i,nt,nt,nt,nt,nt,nt,
COCCCNC(=O)c1c(N)n(/N=C/c2cccnc2)c2nc3ccccc3nc12,+,i,i,i,i,i,i,
CCc1ccc(/C(C)=N\Nc2ccc([N+](=O)[O-])cc2)cc1,58,i,i,i,i,i,51,
CC1(C)CC(=O)C(=Cc2cn(CCC#N)nc2-c2ccc(Cl)cc2)C(=O)C1,77,i,i,i,i,i,59,
CC(=O)Nc1cc(-c2ccc(F)cc2)cn2c(-c3ccc(S(C)(=O)=O)cc3)cnc12,i,nt,nt,nt,nt,nt,nt,
CC(O)(C#CCN1CCCCC1)c1ccccc1 (stereo unspecified),i,i,i,i,i,i,nt,
Cc1nn(-c2ccc(Cl)cc2)c2[nH]c(CCl)cc(=O)c12,81,i,i,i,i,i,81,
